Results as given in paper PMC4336329 (PLoS ONE, 2015).
Among all 310,000 compounds or so, about 14,000 (4.5%) showed an effect of 50% or more. The effect is printed as a negative number. This excerpt belongs to a sample that is enriched for strong results.

Each compound was assayed against human ether-à-go-go-related gene (hERG) potassium channel (human, UniProt Q12809) (assay: primary screen, population patch clamp on CHO cells stably expressing hERG; higher = less effect of the substance).
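Note: peak tail current of the secondary pulse compared with the same well before compound.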

human ether-à-go-go-related gene (hERG) potassium channel, sequence (Q12809 whole entry, looked up): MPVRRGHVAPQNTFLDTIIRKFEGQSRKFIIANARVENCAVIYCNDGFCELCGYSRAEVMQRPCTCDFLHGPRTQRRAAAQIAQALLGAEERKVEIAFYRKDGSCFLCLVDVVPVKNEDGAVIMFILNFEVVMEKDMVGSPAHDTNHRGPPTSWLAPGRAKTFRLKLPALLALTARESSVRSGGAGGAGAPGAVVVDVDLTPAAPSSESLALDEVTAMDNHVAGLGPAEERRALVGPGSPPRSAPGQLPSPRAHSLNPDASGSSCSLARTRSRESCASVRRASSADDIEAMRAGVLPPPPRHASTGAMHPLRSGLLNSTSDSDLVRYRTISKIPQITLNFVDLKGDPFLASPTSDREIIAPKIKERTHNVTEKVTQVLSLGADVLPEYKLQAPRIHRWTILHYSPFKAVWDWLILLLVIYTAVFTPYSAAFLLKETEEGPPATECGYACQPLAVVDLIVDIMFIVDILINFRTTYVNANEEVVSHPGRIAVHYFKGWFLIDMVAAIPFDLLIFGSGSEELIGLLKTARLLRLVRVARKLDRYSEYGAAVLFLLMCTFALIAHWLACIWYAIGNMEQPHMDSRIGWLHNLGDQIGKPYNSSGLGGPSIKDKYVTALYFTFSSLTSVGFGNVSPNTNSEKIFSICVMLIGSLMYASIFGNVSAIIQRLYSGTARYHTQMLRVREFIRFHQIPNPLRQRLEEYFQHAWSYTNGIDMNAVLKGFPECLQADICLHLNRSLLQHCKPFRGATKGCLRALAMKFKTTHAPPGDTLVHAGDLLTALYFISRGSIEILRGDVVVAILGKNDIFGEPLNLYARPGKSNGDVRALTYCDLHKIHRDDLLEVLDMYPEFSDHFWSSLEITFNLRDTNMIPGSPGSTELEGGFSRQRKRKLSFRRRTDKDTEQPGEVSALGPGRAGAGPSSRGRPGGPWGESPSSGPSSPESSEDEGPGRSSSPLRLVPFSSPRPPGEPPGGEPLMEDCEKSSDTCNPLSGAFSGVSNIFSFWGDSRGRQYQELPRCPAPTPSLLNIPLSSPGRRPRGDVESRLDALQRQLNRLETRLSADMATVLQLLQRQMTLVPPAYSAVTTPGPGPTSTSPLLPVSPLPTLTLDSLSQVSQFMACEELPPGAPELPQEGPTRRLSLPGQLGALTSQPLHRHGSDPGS

| SMILES | hERG current change (%, negative = inhibition) at 10uM [%] |
| --- | --- |
| COCCCNC(=O)c1cc2c(-c3cccc(OC)c3)nn(C)c2s1 | -5.59 |
| CCCN(CCC)CCNC(=O)CCC(=O)Nc1ccc2nc(N3CCN(C)CC3)cc(C)c2c1 | 17.7 |
| Cc1ccccc1N1CCN(C(=O)CN2C(=O)c3ccccc3C2=O)CC1 | -11.8 |
| COc1cc(C(=O)NCC(=O)OCC(=O)N2CCc3ccccc32)cc(OC)c1OC | 3.43 |
| O=C(Nc1ccc(S(=O)(=O)NCC2CCCO2)cc1)C1CC(=O)N(c2ccccc2)C1 (stereo not drawn) | 3.16 |
| CCN(CC)C(=O)C1CCCN(C/C=C/c2ccccc2[N+](=O)[O-])C1 (stereo not drawn) | -33 |
| COc1ccc(-c2nn(-c3ccccc3)cc2CN(C)CCn2ccnc2C)c(F)c1 | -57.6 |
| O=S(=O)(c1cc(C(F)(F)F)ccc1Cl)N1CCN(c2ccccn2)CC1 | -26.3 |
| CCCNC(=O)/C=C/c1ccc(S(=O)(=O)Nc2ccccc2OC)cc1 | -1.75 |
| CCc1nc(C)ccc1OCC(=O)N(CC)CC.O.O=C(O)C(=O)O | -30.9 |
| COc1cc(CNCc2ccccn2)ccc1OCC(=O)NC(C)(C)C.Cl | 0.777 |
| O=C(CCN1CCN(CCO)CC1)Nc1cccc(Br)c1 | -19 |
| CS(=O)(=O)c1ccc([C@@H](O)[C@@H](CF)NC(=O)C(Cl)Cl)cc1 | -5.39 |
| CC1=NNC(=O)C1CCC(=O)N/N=C(\C)c1ccccc1 (stereo not drawn) | 28.3 |
| S=C(c1ccc(-c2cccc(Cl)c2)o1)N1CCOCC1 | 2.46 |
| CCCCOc1cc(CC2CNC(=O)N2)ccc1OC (stereo not drawn) | -2.83 |
| CCOC(=O)c1ccccc1NC(=O)COC(=O)C1CC(=O)N(CCc2ccccc2)C1 (stereo not drawn) | -75.6 |
| COc1ccc([N+](=O)[O-])cc1N(CC(O)CN1CCCC1)S(=O)(=O)c1ccc(C)cc1 (stereo not drawn) | -2.85 |
| COc1cc2c(cc1OC)CN(CC(O)c1ccccc1)CC2 (stereo not drawn) | 14.4 |
| CCc1ccccc1N(CC(=O)N1CCCCC1)S(=O)(=O)c1ccccc1 | 10.6 |
| CCOC(=O)CSc1nc2ccccc2c(=O)n1CC1CCCC1 | -67.3 |
| Cc1cc(Cl)cc(C)c1OCCCCCn1ccnc1 | -28.1 |
| COc1ccc(-[n+]2c(-c3ccccc3)cc(-c3ccc(C)cc3)cc2-c2ccccc2)cc1.[O-][Cl+3]([O-])([O-])[O-] | -77.7 |

| SMILES | hERG current change (%, negative = inhibition) at 10uM [%] |
| --- | --- |
| CC1(C)CN(c2cccc(Br)c2)C1=O | 7.96 |
| O=C(Cc1noc2ccccc12)NNC(=S)Nc1ccc(Cl)cc1 | 16.5 |
| CCOc1ccc(S(=O)(=O)NCCC(=O)N2CCN(Cc3ccccc3)CC2)cc1 | -54.2 |
| Cc1ccc(N2CC(C(=O)OCC(=O)c3c(N)n(CC(C)C)c(=O)n(C)c3=O)CC2=O)cc1 (stereo not drawn) | -3.07 |
| CCN1CCN(C(=O)c2ccc(OCC(=O)Nc3ccc(F)cc3)c(OC)c2)CC1 | -14.9 |
| C/C(=N\NC(=O)C1CC1)c1cccs1 | 9.16 |
| COCCNC(=O)c1cc2nc(-c3ccccc3)cc(C)n2n1 | 7.82 |
| C=CCNC(=S)N1CCN(Cc2ccccc2)CC1.O=C(O)C(=O)O | 6.48 |
| O=C(NCc1ccco1)/C(=C\c1cccc([N+](=O)[O-])c1)NC(=O)c1ccco1 | -64.7 |
| CCOC(=O)C1(Cc2cccc(OC)c2)CCCN(Cc2cc(OC)c(O)c(OC)c2)C1 (stereo not drawn) | -33.7 |
| Cc1ccc(C(=O)NNC(=O)c2cccc(S(=O)(=O)N3CCN(c4ccccc4)CC3)c2)cc1 | -25.4 |
| O=C(NCCc1ccccc1F)C1CC(=O)N(c2ccccc2)C1 (stereo not drawn) | 1.17 |
| CCOc1ccc(NC(=O)c2ccc3[nH]c(=O)c(=O)[nH]c3c2)cc1 | 16.8 |
| CCCCN(CCCNC(=O)Cn1nc(CC)n2c(cc3sc(C)cc32)c1=O)Cc1ccccc1 | -47.1 |
| O=C(NCCCN1CCOCC1)c1ccccc1NS(=O)(=O)c1ccc(Br)cc1 | -56.1 |
| Cc1cc(OCC(=O)N2CCC(C(N)=O)CC2)c2c(C)cc(=O)oc2c1 | 15.6 |
| CCc1noc(C)c1C(=O)Nc1nc(-c2ccc(OC)cc2)cs1 | -6.43 |
| CN(C)C=O.O=C(NCCc1ccccc1)c1oc2ccccc2c1COc1ccccc1 | 12.4 |
| COc1ccc(-c2nc3ccccc3c(=O)n2CCCn2ccnc2)cc1 | -49 |
| COc1ccc(C(=O)NCCCSC)cc1OC1CCN(C(C)C)CC1 | -11.8 |
| COC(=O)c1cc(NC(=S)NCc2ccc(Cl)cc2)cc(C(=O)OC)c1 | -20.6 |
| O=C(c1cccc(S(=O)(=O)N2CCOCC2)c1)N(CCO)Cc1ccccc1 | -19.8 |
| COc1ccc(OC)c(NC(=O)CSc2nnc(C)n2Cc2ccccc2)c1 | -23.5 |

| SMILES | hERG current change (%, negative = inhibition) at 10uM [%] |
| --- | --- |
| CC(=O)c1ccc(NC(=O)CN(C)CC(=O)Nc2cccc(F)c2)cc1 | -18.5 |
| O=[N+]([O-])c1ccc(N2CCN(c3ccc(F)cc3)CC2)cc1 | -17.9 |
| CCOC(=O)/C(N=Nc1c(Br)cc(Br)cc1Br)=C(\C)O | 6.47 |
| CCC(C)(C)n1nnnc1C(c1ccccc1F)N1CCN(C(=O)c2ccco2)CC1 (stereo not drawn) | -13.9 |
| CCc1cc2c(cc3c(=O)n(CC(=O)NCCCN4CCCCCC4)nc(CC)n32)s1 | -72.7 |
| O=C(CN1CCCC1)Nc1cc(C(F)(F)F)cc(C(F)(F)F)c1 | -17.9 |
| CCOc1cc(CN2CCCC(N3CCc4ccccc4C3)C2)ccc1O (stereo not drawn) | -21.4 |
| COc1ccc(CCC(=O)N2CC(C)OC(C)C2)cc1 (stereo not drawn) | 5.02 |
| Cc1noc(C)c1CSCC(=O)Nc1cc(Cl)ccc1N1CCCCC1 | 1.96 |
| O=C(Cn1cnnn1)NCCc1ccc(Cl)cc1Cl | -19.6 |
| COc1ccccc1/C=C/C=N/NC(=O)CN1CCN(S(=O)(=O)c2ccc(C)cc2)CC1 | -50.2 |
| COc1ccc(/C=N/n2c(=O)[nH]c3c([nH]c4ccc(Cl)cc43)c2=O)cc1CN1CCCCC1 | -13 |
| CC(NC(=O)c1ccccc1SCC(=O)N1CCCC1)c1ccccc1 (stereo not drawn) | -26.1 |
| Cc1cccc(NC(=O)c2cc([N+](=O)[O-])ccc2N2CCN(C)CC2)c1 | -61.9 |
| Cc1ccc(C(=O)NCC(=O)O)s1 | 23.8 |
| Fc1ccccc1NC(=S)NNc1ncc(C(F)(F)F)cc1Cl | 21.2 |
| CC1CN(C(=O)C(C)OC(=O)c2ccc3ncsc3c2)CC(C)O1 (stereo not drawn) | 20.1 |
| COc1ccc(S(=O)(=O)N2CCN(C/C=C/c3ccccc3)CC2)cc1NC(C)=O | -77.9 |
| Cc1ccc(-n2nc(C)c3c(C)c(CCC(=O)NCCCOC(C)C)c(C)nc32)cc1 | -53.1 |
| Cc1cc(Cl)ccc1OCC(O)CN1C(C)CCCC1C.Cl (stereo not drawn) | -73.2 |
| Cc1ccccc1S(=O)(=O)Cc1ccc(C(=O)NCCCN2CCCC(C)C2)o1 (stereo not drawn) | -21.1 |
| CCC(=NCCO)c1c(O)n(-c2ccc(Cl)cc2)c(=O)[nH]c1=O | 15.5 |
| CCn1nc(C)c(CNCc2cn[nH]c2-c2cc3ccccc3o2)c1C | -19 |

| SMILES | hERG current change (%, negative = inhibition) at 10uM [%] |
| --- | --- |
| CC(=O)Nc1ccc(CN2CCCC(CO)(Cc3cccc(Cl)c3)C2)cc1 (stereo not drawn) | -39.2 |
| Cc1ccc2cc3cc(C(=O)NCCCN4CCc5ccccc5C4)oc3nc2c1 | -54.9 |
| CC[C@]12CCCN3CCc4c(n(c5ccccc45)C(=O)C1)C32 (stereo partly drawn) | -65.7 |
| CN(C)N=Nc1ccc(S(=O)(=O)N2CCSC2C(=O)O)cc1 (stereo not drawn) | 2.21 |
| CCn1cc(CN2CCN(CCc3ccccc3)C(CCO)C2)c(C)n1 (stereo not drawn) | -31 |
| CCN(CC)CCCNC(=O)c1ccc2c(Cl)c3c(nc2c1)CCCC3 | -48.7 |
| Cc1nnn(C23CC4CC(CC(C4)C2)C3)n1 | 7.98 |
| Cc1ccc(C)c(N(C(=O)CNC(=O)c2ccco2)C(C(=O)NC2CCCCC2)c2cccnc2)c1 (stereo not drawn) | 15.3 |
| CCN(CC)c1ccc(NC(=O)Cn2cc3c(n2)CCC(C)C3)c(C)c1 (stereo not drawn) | -3.35 |
| Cc1cccc(-n2cc(CNCCN3CCOC3=O)c(-c3cccc(F)c3)n2)c1 | -16.4 |
| O=C(CNC(=O)c1ccc(OC(F)F)cc1)NCC1CCCO1 (stereo not drawn) | 2.87 |
| Cc1cccc(CC(=O)N2CCC(N3CCC(C(=O)N4CCOCC4)CC3)CC2)c1 | 0.701 |
| Cc1cc(N)n(-c2nc(-c3cccnc3)nc3ccccc23)n1 | -27.4 |
| O=C(Nc1cccc(S(=O)(=O)N2CCCCC2)c1)C1CCN(C(=O)c2ccc(Cl)cc2)CC1 | -31.7 |
| Cl.Fc1ccccc1COc1ccc(Br)cc1CNCc1cccnc1 | -70.2 |
| Cc1cc(C)n(CC(=O)NNC(=O)c2ccc(NC(=O)CC#N)cc2)n1 | 5.56 |
| CCOC(=O)C1(Cc2ccccc2)CCN(Cc2ccc(C)s2)CC1 | -46 |
| C/C(=N\NC(N)=S)C1C2C3CC4C5CC(C42)C1C53 (stereo not drawn) | -10 |
| CCCCNc1ncnc2sc3c(c12)CCN(CCC)C3 | -76 |
| COCC(=O)N/N=C\c1cccc(OC)c1OC/C=C/c1ccccc1 | -15.6 |
| COc1cccc(-c2nn[nH]n2)c1O | 9.02 |
